# Source: PubChem BioAssay (Tox21)
# Values joined by “and” are separate entries in the source; they are usually repeats but may differ in a detail not shown here. Identical values can stand only once. Unmarked numbers belong to inactive results. Results filed as inconclusive are left out. A call without a number means that no potency is given here. Active and inactive are the calls of the source. Unless noted, calls follow the shape of the full dose curve.
# Tests used:
# [1] = Nuclear factor erythroid 2-related factor 2/antioxidant responsive element (Nrf2/ARE) small molecule agonists: qHTS cell viability counter screen in human keratinocytes (AID 1919968; active = well fitted cell-killing curve with a large enough effect in the repeat runs; also: nearly all actives have a fitted effect of over 55% in size; also: potency is read from the fitted curve at half-maximal effect)
# In short: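 Viability counter-screen: KeratinoSens reporter cells, DMSO-delivered compounds, 23 h at 37 C, CellTiter-Fluor fluorescence.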
# [2] = Nuclear factor erythroid 2-related factor 2/antioxidant responsive element (Nrf2/ARE) small molecule agonists: luciferase reporter gene qHTS assay in human keratinocytes (AID 1919969); also: nearly all actives have a fitted effect of over 35% in size; also: potency is read from the fitted curve at half-maximal effect
# [3] = target: Gonadotropin-releasing hormone receptor (Homo sapiens) (UniProt P30968); test: Human gonadotropin-releasing hormone receptor (GnRHR) small molecule agonists, calcium flux assay in GnRHR-HEK293 cells (AID 1920063); also: nearly all actives have a fitted effect of over 35% in size
# In short: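 Tox21-format agonist screen using human GnRHR-expressing HEK293 cells and a fluorescent calcium dye; kinetic 3-min fluorescence reading after compound addition, 15-point concentration series run in triplicate.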
# [4] = p53 small molecule agonists, cell-based qHTS assay with human liver microsomes (AID 1963577);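 also: p53 response element beta-lactamase reporter cells with liver microsomes plus NADPH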
# In short: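 16 h, 37 C exposure of p53RE-bla cells to compounds with human liver microsomes and NADPH (0.5 mg/mL final each); detection via LiveBLAzer mixture, 2 h dark at room temperature.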
# [5] = p53 small molecule agonists, cell-based qHTS assay with rat liver microsomes (AID 1963578)
# In short: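 With rat liver microsomes and NADPH present (0.5 mg/mL final each), p53RE-bla cells are treated with compound for 16 h at 37 C. LiveBLAzer detection mixture is then applied for 2 h at room temperature in the dark.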
# [6] = p53 small molecule agonists, cell-based qHTS assay with human liver microsomes: qHTS cell viability counter screen (AID 1963579); also: nearly all actives have a fitted effect of over 45% in size
# In short: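 In this multiplexed counter screen, the reporter plates were subsequently treated with CellTiter-Glo so that cell viability, reflected by luminescence, could be recorded for p53RE-bla cells dosed 16 h with compounds under microsomal activation (HLM and NADPH).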
# [7] = p53 small molecule agonists, cell-based qHTS assay with rat liver microsomes: qHTS cell viability counter screen (AID 1963580); also: nearly all actives have a fitted effect of over 45% in size
# In short: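 In HCT-116 cells carrying a p53 response element-bla reporter, compounds were metabolically activated in situ by rat liver microsomes with NADPH over 16 h. Cell ATP content then served as the cytotoxicity measure.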
# [8] = p53 small molecule agonists, cell-based qHTS assay: qHTS cell viability counter screen (AID 1963581); also: nearly all actives have a fitted effect of over 45% in size
# In short: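 Compounds are pinned onto HCT-116 p53RE-bla cells and left 16 h at 37 C. Following the reporter FRET read, ATP is quantified by CellTiter-Glo luminescence after 30 min at room temperature.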
# [9] = p53 small molecule agonists, cell-based qHTS assay (AID 1963582; active = well fitted activation curve with a large enough effect in the signal ratio in the repeat runs, not every such curve was filed as active; the % refers to the signal ratio)
# In short: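 Agonist activity was scored from beta-lactamase FRET fluorescence in p53RE-bla cells treated 16 h at 37 C with compounds in DMSO, substrate incubation being 2 h at room temperature.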
# [10] = target: 5-hydroxytryptamine receptor 2A (Homo sapiens) (UniProt P28223); test: 5-hydroxytryptamine receptor 2A (HTR2A) small molecule antagonists, cell-based qHTS assay (AID 1963586); also: nearly all actives have a fitted effect of over 45% in size
# In short: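 Antagonist-mode intracellular calcium assay: DOI (4 nM) added after 5 min compound pre-incubation at room temperature to dye-loaded HTR2A-CHO cells. Fluorescence followed for 3 min, sampled every second.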
# [11] = target: 5-hydroxytryptamine receptor 2A (Homo sapiens) (UniProt P28223); test: 5-hydroxytryptamine receptor 2A (HTR2A) small molecule agonists, cell-based qHTS assay (AID 1963587); also: nearly all actives have a fitted effect of over 30% in size
# In short: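 HTR2A-CHO cells, plated 18 h at 37 C/5% CO2, dye-loaded 1 h at 37 C; compounds in DMSO added by pin tool (agonist mode). Intracellular calcium flux read as kinetic fluorescence on FDSS over 2 min at 1 s intervals.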
# [12] = target: Muscarinic acetylcholine receptor M1 (Homo sapiens) (UniProt P11229); test: Cholinergic receptor muscarinic 1 (CHRM1) small molecule antagonists, cell-based qHTS assay (AID 1963588); also: nearly all actives have a fitted effect of over 40% in size
# In short: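 CHRM1-CHO calcium-flux assay, antagonist mode. Cells were seeded 18 h, dye-loaded 1 h at 37 C and given compound for 5 min at RT, then acetylcholine was added at 50nM. FDSS fluorescence was read 3 min; 15 concentrations, three runs.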
# [13] = target: Muscarinic acetylcholine receptor M1 (Homo sapiens) (UniProt P11229); test: Cholinergic receptor muscarinic 1 (CHRM1) small molecule agonists, cell-based qHTS assay (AID 1963589); also: nearly all actives have a fitted effect of over 35% in size
# In short: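 Stable CHRM1-CHO cells (human receptor) were incubated 18 h, dye-loaded for 1 h at 37 C and exposed to test compounds for agonist activity, with calcium-dependent fluorescence followed kinetically.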
# [14] = cAMP Responsive Elements (CRE) small molecule agonists, cell-based qHTS assay (AID 1963590)
# In short: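 FRET-based beta-lactamase readout (LiveBLAzer B/G, 2 h RT) quantified CRE activation in HEK 293T CRE-bla cells after 3 h treatment with DMSO-dissolved compounds.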
# [15] = cAMP Responsive Elements (CRE) small molecule antagonists, cell-based qHTS assay (AID 1963591; active = well fitted inhibition curve with a large enough effect in the signal ratio in the repeat runs, not every such curve was filed as active; the % refers to the signal ratio)
# In short: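 qHTS in CRE-bla HEK 293T cells: compound in DMSO, then 0.25 uM NKH477 (final), 3 h at 37 °C/5% CO2; beta-lactamase FRET read-out after 2 h substrate incubation.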
# [16] = target: Beta-2 adrenergic receptor (Homo sapiens) (UniProt P07550); test: Adrenergic beta2 receptor (ADRB2) small molecule antagonists, cell-based qHTS assay (AID 1963592); also: series mostly up to about 92 µM; nearly all actives have a fitted effect of over 50% in size
# In short: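 Cells (CHO, stable ADRB2 overexpression) incubated 18-20hr at 37C; compounds added from DMSO; agonist mix (1nM isoproterenol, 100uM IBMX, 25uM Ro-20-1724) added; 0.5hr RT; d2-cAMP and anti-cAMP-cryptate added; 1hr RT; 665/615 nm read.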
# [17] = target: Beta-2 adrenergic receptor (Homo sapiens) (UniProt P07550); test: Adrenergic beta2 receptor (ADRB2) small molecule agonists, cell-based qHTS assay (AID 1963593);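 also: CHO cells stably overexpressing human ADRB2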
# In short: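 CHO cells stably over-expressing ADRB2 were plated overnight at 37C, then dosed with compounds plus a stimulation mix containing 100uM IBMX and 25uM Ro-20-1724 for 0.5hr at room temperature. cAMP was measured by HTRF competition, 1hr.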
# [18] = target: D(2) dopamine receptor (Homo sapiens) (UniProt P14416); test: Dopamine D2 receptor (DRD2) small molecule agonists, cell-based qHTS assay (AID 1963594); also: nearly all actives have a fitted effect of over 35% in size
# In short: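 HEK293 cells stably expressing DRD2 were cultured 24 h at 37 C, then given Ro20-1724 (0.1 mM final) and compounds for 10 min at room temperature. NKH477 (200nM) was then added for 30 min. cAMP was read by HTRF.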
# [19] = target: D(2) dopamine receptor (Homo sapiens) (UniProt P14416); test: Dopamine D2 receptor (DRD2) small molecule antagonists, cell-based qHTS assay (AID 1963595; active = well fitted inhibition curve with a large enough effect in the signal ratio in the repeat runs, with a control signal flat; the % refers to the signal ratio)
# In short: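 HEK293 cells stably expressing DRD2 were preincubated with 0.1 mM Ro20-1724, then with compound for 10 min at room temperature. Cells were stimulated with 200 nM NKH477 plus 12 nM quinpirole for 30 min, and cAMP was read by HTRF.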
# [20] = G protein-coupled receptor (GPCR) small molecule agonists, calcium flux assay: HEK293 wild type cell line counter screen (AID 1920065)
# In short: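 In this agonist-mode screen, ATP is the positive control and DMSO the vehicle. Cells grow 18 h before a 1 h dye incubation at 37 C; signal is taken at Ex/Em 480/540 over 3 min.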
# D(2) dopamine receptor (Homo sapiens), sequence (P14416 whole entry, looked up): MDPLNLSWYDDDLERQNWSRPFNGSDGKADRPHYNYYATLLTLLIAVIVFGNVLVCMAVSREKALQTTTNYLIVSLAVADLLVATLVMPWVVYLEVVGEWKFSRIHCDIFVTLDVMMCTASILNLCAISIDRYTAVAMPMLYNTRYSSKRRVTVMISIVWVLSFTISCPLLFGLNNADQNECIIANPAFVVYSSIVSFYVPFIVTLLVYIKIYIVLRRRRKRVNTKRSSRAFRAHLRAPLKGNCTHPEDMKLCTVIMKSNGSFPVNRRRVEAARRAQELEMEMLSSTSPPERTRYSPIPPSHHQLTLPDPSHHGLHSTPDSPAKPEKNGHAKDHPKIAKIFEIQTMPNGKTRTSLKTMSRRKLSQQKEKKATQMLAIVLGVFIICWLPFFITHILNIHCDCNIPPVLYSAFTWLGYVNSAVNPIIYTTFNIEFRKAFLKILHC
# Beta-2 adrenergic receptor (Homo sapiens), sequence (P07550 whole entry, looked up): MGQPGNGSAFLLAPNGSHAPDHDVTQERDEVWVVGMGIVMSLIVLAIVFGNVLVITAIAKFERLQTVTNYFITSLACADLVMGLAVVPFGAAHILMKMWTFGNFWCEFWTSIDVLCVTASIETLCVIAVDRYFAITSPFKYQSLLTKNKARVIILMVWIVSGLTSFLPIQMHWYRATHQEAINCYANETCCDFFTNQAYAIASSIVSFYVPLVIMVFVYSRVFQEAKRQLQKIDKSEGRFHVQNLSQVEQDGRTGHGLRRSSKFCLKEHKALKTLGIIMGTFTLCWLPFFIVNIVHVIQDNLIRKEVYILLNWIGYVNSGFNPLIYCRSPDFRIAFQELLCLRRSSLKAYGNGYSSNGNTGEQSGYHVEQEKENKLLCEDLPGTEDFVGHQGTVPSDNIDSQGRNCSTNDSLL
# 5-hydroxytryptamine receptor 2A (Homo sapiens), sequence (P28223 whole entry, looked up): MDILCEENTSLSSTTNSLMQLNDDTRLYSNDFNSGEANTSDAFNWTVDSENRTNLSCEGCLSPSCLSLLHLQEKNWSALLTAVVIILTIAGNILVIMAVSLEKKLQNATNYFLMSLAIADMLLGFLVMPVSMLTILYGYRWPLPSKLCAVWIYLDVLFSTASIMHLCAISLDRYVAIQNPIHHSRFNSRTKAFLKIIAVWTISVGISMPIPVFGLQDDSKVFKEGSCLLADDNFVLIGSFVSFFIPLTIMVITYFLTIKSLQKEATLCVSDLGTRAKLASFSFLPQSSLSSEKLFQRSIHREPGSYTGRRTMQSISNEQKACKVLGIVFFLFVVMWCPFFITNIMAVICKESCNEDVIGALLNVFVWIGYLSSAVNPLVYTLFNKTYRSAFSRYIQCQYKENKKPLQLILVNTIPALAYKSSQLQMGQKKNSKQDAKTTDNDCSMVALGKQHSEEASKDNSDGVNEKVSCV
# Gonadotropin-releasing hormone receptor (Homo sapiens), sequence (P30968 whole entry, looked up): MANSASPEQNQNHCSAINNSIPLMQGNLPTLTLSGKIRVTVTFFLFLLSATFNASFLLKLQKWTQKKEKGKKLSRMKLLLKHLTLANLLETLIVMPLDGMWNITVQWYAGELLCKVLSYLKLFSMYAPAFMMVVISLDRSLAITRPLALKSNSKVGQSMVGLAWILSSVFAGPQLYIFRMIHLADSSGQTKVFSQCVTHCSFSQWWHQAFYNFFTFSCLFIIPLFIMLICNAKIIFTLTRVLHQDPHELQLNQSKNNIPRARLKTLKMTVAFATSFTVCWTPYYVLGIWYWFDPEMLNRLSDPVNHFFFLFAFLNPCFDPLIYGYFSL
# Muscarinic acetylcholine receptor M1 (Homo sapiens), sequence (P11229 whole entry, looked up): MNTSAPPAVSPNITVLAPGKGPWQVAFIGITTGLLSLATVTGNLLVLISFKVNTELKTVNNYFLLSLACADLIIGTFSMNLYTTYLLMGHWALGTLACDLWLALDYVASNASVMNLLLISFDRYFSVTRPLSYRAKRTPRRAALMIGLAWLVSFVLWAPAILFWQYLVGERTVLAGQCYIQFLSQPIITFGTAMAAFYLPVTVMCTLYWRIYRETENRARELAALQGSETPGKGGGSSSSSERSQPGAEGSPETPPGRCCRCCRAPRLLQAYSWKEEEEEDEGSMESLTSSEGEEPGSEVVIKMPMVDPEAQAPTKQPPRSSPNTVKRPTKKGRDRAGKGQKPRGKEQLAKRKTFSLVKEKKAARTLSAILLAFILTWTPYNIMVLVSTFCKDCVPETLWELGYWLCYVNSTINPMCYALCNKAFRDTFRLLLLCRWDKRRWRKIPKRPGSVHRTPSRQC
smiles,measurement,setting,value
NS(=O)(=O)c1ccccc1Cl,Potency,[1],inactive
same,Potency,[2],inactive
same,Potency,[3],inactive
same,Potency,[4],inactive
same,Potency,[5],inactive
same,Potency,[6],inactive
same,Potency,[7],inactive
same,Potency,[8],inactive
same,Potency,[9],inactive
same,Potency,[10],inactive
same,Potency,[11],inactive
same,Potency,[12],inactive
same,Potency,[13],inactive
same,Potency,[14],inactive
same,Potency,[15],inactive
same,Potency,[16],inactive
same,Potency,[17],inactive
same,Potency,[18],inactive
same,Potency,[19],inactive
CC(C)OCCO,Potency,[1],inactive
same,Potency,[2],inactive
same,Potency,[3],inactive
same,Potency,[4],inactive
same,Potency,[5],inactive
same,Potency,[6],inactive
same,Potency,[7],inactive
same,Potency,[8],inactive
same,Potency,[9],inactive
same,Potency,[10],inactive
same,Potency,[11],inactive
same,Potency,[12],inactive
same,Potency,[13],inactive
same,Potency,[14],inactive
same,Potency,[15],inactive
same,Potency,[16],inactive
same,Potency,[17],inactive
same,Potency,[18],inactive
same,Potency,[19],inactive
CC(C)c1ccccc1O,Potency,[1],inactive
same,Potency,[2],inactive
same,Potency,[3],inactive
same,Potency,[4],inactive
same,Potency,[5],inactive
same,Potency,[6],inactive
same,Potency,[7],inactive
same,Potency,[8],inactive
same,Potency,[9],inactive
same,Potency,[10],inactive
same,Potency,[11],inactive
same,Potency,[12],inactive
same,Potency,[13],inactive
same,Potency,[14],inactive
same,Potency,[15],inactive
same,Potency,[16],inactive
same,Potency,[17],inactive
same,Potency,[18],inactive
same,Potency,[19],inactive
OC[C@H]1O[C@@](CO)(O[C@H]2O[C@H](CO)[C@@H](O)[C@H](O)[C@H]2O)[C@@H](O)[C@@H]1O,Potency,[1],inactive
same,Potency,[2],inactive
same,Potency,[3],inactive
same,Potency,[20],inactive
same,Potency,[6],inactive
same,Potency,[8],inactive
same,Potency,[11],inactive
same,Potency,[12],inactive
same,Potency,[13],inactive
same,Potency,[14],inactive
same,Potency,[15],inactive
same,Potency,[16],inactive
same,Potency,[18],inactive
CO[Si](CCCNCCN)(OC)OC,Potency,[1],inactive
same,Potency,[2],inactive
same,Potency,[3],inactive
same,Potency,[20],inactive
same,Potency,[7],inactive
same,Potency,[8],inactive
same,Potency,[10],inactive
same,Potency,[11],inactive
same,Potency,[12],inactive
same,Potency,[13],inactive
same,Potency,[14],inactive
same,Potency,[15],inactive
same,Potency,[16],inactive
same,Potency,[17],inactive
same,Potency,[18],inactive
same,Potency,[19],inactive
CCCN1C=CN(C)C1,Potency,[1],inactive
same,Potency,[2],inactive
same,Potency,[3],inactive
same,Potency,[20],inactive
same,Potency,[7],inactive
same,Potency,[8],inactive
same,Potency,[10],inactive
same,Potency,[12],inactive
same,Potency,[13],inactive
same,Potency,[15],inactive
same,Potency,[16],inactive
same,Potency,[17],inactive
same,Potency,[18],inactive
same,Potency,[19],inactive
C[C@@H]1CC(=O)NN=C1c1ccc(NN=C(C#N)C#N)cc1,Potency,[1],11.9 µM (active) and 21.1 µM (active)
same,Potency,[2],23.7 µM (active) and 26.6 µM (active)
same,Potency,[3],inactive
same,Potency,[20],inactive
same,Potency,[6],inactive
same,Potency,[8],inactive
same,Potency,[10],inactive
same,Potency,[11],inactive
same,Potency,[12],inactive
same,Potency,[13],inactive
same,Potency,[16],inactive
same,Potency,[18],inactive
CC1=CC[C@@H]2C[C@H]1C2(C)C,"activity change, negative = cytotoxicity",[1],-0.0198% [at 19 µM]
same,"activity, positive = activation",[2],-20.3% [at 19 µM]
same,activity change,[3],"0.0518% [at 11.8 µM, stronger effect = higher value]"
same,activation,[20],-1.47% [at 11.8 µM]
same,"activity change, negative = cytotoxicity",[8],-11.2% [at 13.5 µM]
same,"activity, negative = inhibition",[10],6.44% [at 12.7 µM]
same,activation,[11],-0.177% [at 15.9 µM]
same,"activity, negative = inhibition",[12],-2.89% [at 12.6 µM]
same,activation,[13],-0.0486% [at 15.8 µM]
same,activation,[14],0.0762% [at 19 µM]
same,"activity change, negative = inhibition",[15],3.33% [at 18.9 µM]
same,"activity change, negative = inhibition",[16],-16.3% [at 19 µM]
same,activation,[18],-0.279% [at 19 µM]
same,"activity change, negative = inhibition",[19],-2.93% [at 18.9 µM]
